Experiment [1] is described as follows: qHTS assay to test for compound auto fluorescence at 535 nm (green) in HEK293 cells (AID 720680).
Experiment [2] can be described thus: qHTS assay to test for compound auto fluorescence at 460 nm (blue) in HEK293 cell free culture (AID 720681). In short, it runs like this:
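Compounds were added to cell-free DMEM with 10% FBS and fluorescence read directly. The blue channel used 405 nm excitation and 460 nm emission, with triamterene as the reference fluorophore.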
(In general: In qHTS, concentration-response curves come from the screen itself.)

Experiment [3] can be described thus: qHTS assay to test for compound auto fluorescence at 535 nm (green) in HEK293 cell free culture (AID 720682). The method in brief: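 Intrinsic compound fluorescence is measured in culture medium containing 10% FBS, with excitation at 485 nm and detection at 535 nm, referenced to fluorescein.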
Experiment [4] can be described thus: qHTS assay to test for compound auto fluorescence at 590 nm (red) in HEK293 cell free culture (AID 720683). The method in brief: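 Cell-free wells of DMEM with 10% FBS received compound, and intrinsic fluorescence was read at excitation/emission 540/590 nm. Values expressed as equivalence to Rose Bengal sodium.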
Experiment [5] is described as follows: qHTS assay to test for compound auto fluorescence at 590 nm (red) in HepG2 cell free culture (AID 720684). In short, it runs like this: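 Compound was pinned into wells holding MEM with 10% FBS and no cells, and red fluorescence was read at Ex/Em 540/590 nm. Signal is expressed as auto fluorescence equivalency relative to Rose Bengal sodium.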
The nature of experiment [6]: qHTS assay to test for compound auto fluorescence at 460 nm (blue) in HepG2 cell free culture (AID 720685). The method in brief: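 Compound (23 nL) or DMSO pinned into cell-free MEM with 10% FBS; blue fluorescence read at 405/460 nm excitation/emission, expressed as auto-fluorescence equivalency to triamterene.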
Experiment [7] in a line: qHTS assay to test for compound auto fluorescence at 535 nm (green) in HepG2 cell free culture (AID 720686).
Experiment [8] can be described thus: qHTS assay to test for compound auto fluorescence at 460 nm (blue) in HepG2 cells (AID 720687). In short, it runs like this:
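HepG2 cells in MEM with 10% FBS, attached overnight at 37 C, were exposed to compound or DMSO for 1 hr at 37 C, 5% CO2. Blue fluorescence was read at 405/460 nm, with triamterene as reference fluorophore.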

Experiment [9] has as its target Glucocorticoid receptor (Homo sapiens) (UniProt P04150). Briefly: qHTS assay to identify small molecule agonists of the glucocorticoid receptor (GR) signaling pathway (AID 720691; active = well fitted activation curve with a large enough effect in the signal ratio in the repeat runs, not every such curve was filed as active; inconclusive = weak or mixed curves, or effect the other way; inactive = no such curve, though single readings can be large or run the other way; the % refers to the signal ratio; also: potency is read from the fitted curve at half-maximal effect). The conditions noted are these: GR-bla HeLa, beta-lactamase reporter ratio, 18 h; activation: at 62.4 µM (top of the series). The method in brief: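 Reporter read-out: fluorescence intensity following 2 h room-temperature LiveBLAzer B/G FRET substrate loading. Prior step: GR-bla HeLa cells held 4 h, then treated 18 h at 37 C.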

Activity calls are given as the source filed them. Unless noted, calls follow the shape of the dose curve; as a rule, active = well fitted curve in the direction sought with a large enough effect in the repeat runs; inconclusive = weak or mixed curves; inactive = flat fitted curve, though single readings scatter.

Drawing on PubChem BioAssay (Tox21), this text covers Potency and outcome for 18 molecules.

Glucocorticoid receptor (Homo sapiens), sequence (P04150 whole entry, looked up): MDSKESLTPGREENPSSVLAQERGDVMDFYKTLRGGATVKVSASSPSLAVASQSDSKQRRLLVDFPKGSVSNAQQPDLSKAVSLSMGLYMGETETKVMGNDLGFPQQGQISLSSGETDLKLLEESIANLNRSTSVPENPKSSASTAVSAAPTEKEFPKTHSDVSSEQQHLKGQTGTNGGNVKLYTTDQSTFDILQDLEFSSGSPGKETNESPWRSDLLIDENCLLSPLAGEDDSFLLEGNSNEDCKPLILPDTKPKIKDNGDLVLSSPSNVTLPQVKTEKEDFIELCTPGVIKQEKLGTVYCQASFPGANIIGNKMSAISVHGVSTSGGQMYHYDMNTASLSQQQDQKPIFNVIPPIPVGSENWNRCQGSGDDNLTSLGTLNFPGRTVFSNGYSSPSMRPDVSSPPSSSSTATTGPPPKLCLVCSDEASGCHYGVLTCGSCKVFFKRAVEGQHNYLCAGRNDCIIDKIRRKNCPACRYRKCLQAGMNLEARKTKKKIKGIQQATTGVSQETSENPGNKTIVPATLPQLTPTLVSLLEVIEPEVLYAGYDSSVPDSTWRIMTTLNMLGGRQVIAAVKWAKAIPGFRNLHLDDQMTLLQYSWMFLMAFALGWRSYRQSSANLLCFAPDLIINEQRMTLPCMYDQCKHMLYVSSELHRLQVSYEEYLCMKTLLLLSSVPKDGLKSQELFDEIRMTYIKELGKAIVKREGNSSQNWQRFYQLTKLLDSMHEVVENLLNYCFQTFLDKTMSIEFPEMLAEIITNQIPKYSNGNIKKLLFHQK

As to `CN[C@@H]1[C@H](O[C@H]2[C@H](O[C@H]3[C@H](O)[C@@H](O)[C@H](N=C(N)N)[C@@H](O)[C@@H]3N=C(N)N)O[C@@H](C)[C@]2(O)C=O)O[C@@H](CO)[C@H](O)[C@H]1O`, the Potency result in experiment [1], in [2], in experiment [3], in [4], in experiment [5] and in experiment [7] was “inactive” each time. Further, the Potency result in experiment [9] is “inactive”. In addition, the result in experiment [6] and in experiment [8] was inactive.

Regarding `COc1cc([C@@H]2c3cc4c(cc3C(O[C@@H]3O[C@@H]5COC(c6cccs6)O[C@H]5[C@H](O)[C@H]3O)C3COC(=O)[C@@H]32)OCO4)cc(OC)c1O` (some centres undefined), the Potency entry in [1], in experiment [2], in experiment [3], in experiment [4], in experiment [5] and in experiment [7] was “inactive” throughout. The molecule was classed as inactive in [6] and in [8]. Moreover, the Potency in experiment [9] is 3380 nM (active).

For `COC(=O)[C@H]1[C@H]2C[C@@H]3c4[nH]c5cc(OC)ccc5c4CCN3C[C@H]2C[C@@H](OC(=O)/C=C/c2cc(OC)c(OC)c(OC)c2)[C@@H]1OC`, the Potency entry in [1], in [2], in experiment [3], in [4], in experiment [5] and in experiment [7] was “inactive” in each case. In addition, the Potency result in experiment [9] was “inactive”. The result in [6] and in experiment [8] was inactive.

Consider `CCN(CC)CCOc1ccccc1OC`, for which the Potency entry in experiment [1], in experiment [2], in [3], in experiment [4], in experiment [5] and in experiment [7] was “inactive” in each case. The Potency result in experiment [9] is “inactive”. For the same molecule, the result in [6] and in experiment [8] was inactive.

In the case of `COc1ccc(C(=O)CCC(=O)O)c2ccccc12`, the Potency result in experiment [1], in experiment [2], in [3], in experiment [4], in experiment [5] and in [7] was “inactive” throughout. Further, the Potency result in experiment [9] was “inactive”. Moreover, the molecule was classed as inactive in experiment [6] and in [8].

`COc1cc([C@@H]2c3cc4c(cc3C(O[C@@H]3O[C@@H]5CO[C@@H](C)O[C@H]5[C@H](O)[C@H]3O)C3COC(=O)[C@@H]32)OCO4)cc(OC)c1OP(=O)(O)O` (some centres undefined): the Potency result in experiment [1], in experiment [2], in experiment [3], in experiment [4], in [5] and in experiment [7] was “inactive” in each case. Besides, the molecule was called inactive in experiment [6] and in experiment [8].

For `CC(=O)Nc1ccc(NC(=S)NC(=O)c2ccc(C(C)(C)C)cc2)cc1`, the Potency entry in experiment [1], in experiment [2], in [3], in experiment [4], in experiment [5] and in [7] was “inactive” throughout. In [9], the Potency result is “inactive”. In addition, the outcome in experiment [6] and in experiment [8] was inactive.

For the molecule `CN(C)CCC=C1c2ccccc2C(C)(C)c2ccccc21`, the Potency result in experiment [1], in [2], in experiment [3], in experiment [4], in [5] and in [7] was “inactive” each time. In [9], the Potency entry was “inactive”. The molecule was classed as inactive in [6] and in experiment [8].

Consider `CCC(=O)O[C@]1(C(=O)CCl)[C@@H](C)C[C@H]2[C@@H]3C[C@H](F)C4=CC(=O)C=C[C@]4(C)[C@@]3(F)[C@@H](O)C[C@@]21C`, for which the Potency entry in experiment [1], in experiment [2], in experiment [3], in [4], in experiment [5] and in experiment [7] was “inactive” throughout. Further, the molecule was called inactive in experiment [6] and in experiment [8]. For the same molecule, the Potency in experiment [9] is 0.7 nM (active).

As for `CC(C)C(=O)OCC(=O)[C@@]12O[C@H](C3CCCCC3)O[C@@H]1C[C@H]1[C@@H]3CCC4=CC(=O)C=C[C@]4(C)[C@H]3[C@@H](O)C[C@@]12C`, the Potency result in experiment [1], in experiment [2], in experiment [3], in experiment [4], in experiment [5] and in experiment [7] was “inactive” throughout. Also, the outcome in experiment [6] and in [8] was inactive.

On to `O=c1oc2cc(O)ccc2s1`, for which the Potency entry in experiment [1], in [2], in experiment [3], in experiment [4], in experiment [5] and in experiment [7] was “inactive” throughout. Further, the Potency entry in experiment [9] was “inactive”. For the same molecule, the outcome in [6] and in [8] was inactive.

Consider `CC1=C(/C=C/C(C)=C/C=C/C(C)=C/C=C/C=C(C)/C=C/C=C(C)/C=C/C2=C(C)C(=O)CCC2(C)C)C(C)(C)CCC1=O`, for which the Potency entry in experiment [1], in [2], in experiment [3], in experiment [4], in experiment [5] and in experiment [7] was “inactive” each time. In [9], the Potency entry was “inactive”. The outcome in experiment [6] and in experiment [8] was inactive.

Regarding `CCC(=O)OCC(=O)[C@@]1(OC(=O)CC)[C@H](C)C[C@H]2[C@H]3[C@H]([C@@H](O)C[C@@]21C)[C@@]1(C)C=CC(=O)C=C1C[C@H]3Cl`, the Potency result in [1], in experiment [2], in [3], in [4], in experiment [5] and in experiment [7] was “inactive” throughout. The molecule was called inactive in experiment [6] and in experiment [8]. The Potency in experiment [9] is 20.4 nM (active).

In the case of `N[C@H](CC(=O)O)C(=O)O`, the Potency entry in experiment [1], in experiment [2], in [3], in experiment [4], in experiment [5] and in experiment [7] was “inactive” throughout. The Potency result in [9] is “inactive”. The outcome in experiment [6] and in [8] was inactive.

Turning to `C[C@@H]1C[C@H]2[C@@H]3CCC4=CC(=O)C=C[C@]4(C)[C@@]3(F)[C@@H](O)C[C@]2(C)[C@@]1(O)C(=O)COC(=O)c1cccc(S(=O)(=O)O)c1`, the Potency entry in [1], in experiment [2], in experiment [3], in [4], in experiment [5] and in [7] was “inactive” in each case. Besides, the call in experiment [6] and in experiment [8] was inactive. Also, in experiment [9], the Potency was 338 nM [inconclusive] (active).

In the case of `N[C@H](CCC(=O)O)C(=O)O`, the Potency result in [1], in experiment [2], in experiment [3], in experiment [4], in experiment [5] and in experiment [7] was “inactive” each time. Further, the Potency result in experiment [9] is “inactive”. For the same molecule, the molecule was classed as inactive in experiment [6] and in experiment [8].

Regarding `OC(CN1CCCCC1)c1cc(-c2ccccc2)on1` (centres undefined), the Potency result in experiment [1], in experiment [2], in [3], in experiment [4], in [5] and in experiment [7] was “inactive” each time. In experiment [9], the Potency entry was “inactive”. In addition, the call in [6] and in experiment [8] was inactive.

Take `CCCCCCCCCCCCCCCCCC(=O)OCC(C)O` (centres undefined): the Potency result in experiment [1], in experiment [2], in experiment [3], in experiment [4], in [5] and in experiment [7] was “inactive” in each case. In addition, the molecule was called inactive in experiment [6] and in experiment [8].
